According to the supplement of paper PMC11417369:
Over roughly 25,000 sequences, “ln(normalized median fluorescence intensity)” has its median near 9.7; the highest 2% begin near 11. The entries come from a sample that favours the highest values as a whole.

What follows are sequences tested on PfAP2-HC AP2 domain (GST-tagged) (assay: gcPBM binding intensity (ln(normalized median fluorescence intensity)); higher = stronger DNA binding).
Procedure, shortened: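 GST-tagged P. falciparum DNA-binding domains produced in E. coli were incubated for 1 h on an Agilent 4 × 180k array of primer-extended double-stranded 36-bp intergenic genomic probes with negative controls. Binding intensity is the highest Masliner-normalised natural-log median intensity across replicate spots of either probe orientation, with bound protein detected by Alexa488 anti-GST antibody at 488 nm.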

Row | Sequence | gcPBM binding intensity (ln)
1 | CATATATGTGATAACACGCACACAAATGTATAGAAT [CACACA_site2594] | 10.4
2 | TATAATAATACTTATTGTACGATTAGCTTAATTCGT [XGTACX_site15] | 9.51
3 | AATATTTATAAATTTACACACACACCCGTGAACATA [CACACA_site1910] | 10.2
4 | AAAATGAACAAACACACACACATATATATATATATA [CACACA_site2403] | 11.2
5 | AGTAACAAAAGAAAAAAATATGCAAACATATATATA [XGTACX_negctrl_site468] | 9.65
6 | CCATAAAAAGGATACACACACACACCGACATATATA [CACACA_site4653] | 10.9
7 | TATATATAGAAACACACACACACATATATATATATT [CACACA_site2539] | 11.3
8 | AATAAAATAAAATACACACATACATACATACAAATG [CACACA_site2438] | 11.2
9 | ATATTAATTATAACTTGTACGTAAAAGGAAAACAAT [XGTACX_site3269] | 9.76
10 | GAAAAATTAAAACCTACACACACATTTAAAAAAAAA [CACACA_site9005] | 11
11 | CACACGCACGGACACACACACATATAAAATCTATAT [CACACA_site6428] | 11.1
12 | AATAATAATGCTTTAACTTTGTTGTTATTTAGAATA [CACACA_negctrl_site1144] | 9.44
13 | ACCATATAAATAAACACACACACACGGATATAAATA [CACACA_site7157] | 10.6
14 | ATTATTATACACAAATGTACATGTGAATTTTTTTTC [XGTACX_site6982] | 9.63
15 | CACCCATACAGACATACACACACATATATATTAATA [CACACA_site8077] | 10.2
16 | TATATACACCCACATACACACAAATAAAAAAACACC [CACACA_site3414] | 10.5
17 | ATACAATAATATAAATGTACAAATTATATCTTAATT [XGTACX_site6004] | 9.62

Row | Sequence | gcPBM binding intensity (ln)
18 | CGAAAGAAAAAAAGCACACACAGTTTTGAGCAATGA [CACACA_site2109] | 10.1
19 | TATATATATATATAAACACACATAAATATAAATATA [CACACA_site1121] | 9.88
20 | AGGGTTACAAGAGGAACACACAAAAAAATAAATAAA [CACACA_site1436] | 10
21 | AAATTGTCAAAACACGCACACACATATACATAATAA [CACACA_site1743] | 10.9
22 | TTTTTTCTTTTTATGTGTACTTATTTTATTTAATAA [XGTACX_site1080] | 9.76
23 | ATGTGTATATGTTAATGTACAAATTTTGAAAATGCC [XGTACX_site2685] | 9.86
24 | CTCCATATTAGACACACACACAAATGAAAAAAATAT [CACACA_site7420] | 10.2
25 | TATATATAGAAACACACACACATATATATATATATA [CACACA_site773] | 10.5
26 | TTCAAATATAAATACACACACATAGCTACAAAATAA [CACACA_site4172] | 11
27 | CATAAATTAAAACACACACACACAAAAAAAAAAAAA [CACACA_site2262] | 11.6
28 | CATATAAAAGGACACACACACACATATATATATATA [CACACA_site4674] | 11.6
29 | AACATATACACGAACACACACACATATAAATAAATA [CACACA_site6380] | 10.4
30 | AATATAAACACAAACACACACATATATATATATATA [CACACA_site4307] | 10.1
31 | AATAAAAAAAAAAAAAAAAAAAAAAAGACACTAAAA [CACACA_negctrl_site1075] | 9.53
32 | CTAAAATACGAACACACACACACATATAAATAAATA [CACACA_site7872] | 11.2
33 | GTAAGTTTGAATACACGTACAAATTTATTAAAGTCC [XGTACX_site6722] | 9.72
